Legend:
[1] = target: Sphingosine kinase 1 (Homo sapiens) (UniProt Q9NYA1); settings: at 1 µM;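 also: mean SPHK1 inhibition value reported from the GSK PKIS kinase panel screen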
[2] = target: T1, Sphingosine kinase 2 (Homo sapiens) (UniProt Q9NRA0); settings: at 0.1 µM
T1 sequence (whole entry): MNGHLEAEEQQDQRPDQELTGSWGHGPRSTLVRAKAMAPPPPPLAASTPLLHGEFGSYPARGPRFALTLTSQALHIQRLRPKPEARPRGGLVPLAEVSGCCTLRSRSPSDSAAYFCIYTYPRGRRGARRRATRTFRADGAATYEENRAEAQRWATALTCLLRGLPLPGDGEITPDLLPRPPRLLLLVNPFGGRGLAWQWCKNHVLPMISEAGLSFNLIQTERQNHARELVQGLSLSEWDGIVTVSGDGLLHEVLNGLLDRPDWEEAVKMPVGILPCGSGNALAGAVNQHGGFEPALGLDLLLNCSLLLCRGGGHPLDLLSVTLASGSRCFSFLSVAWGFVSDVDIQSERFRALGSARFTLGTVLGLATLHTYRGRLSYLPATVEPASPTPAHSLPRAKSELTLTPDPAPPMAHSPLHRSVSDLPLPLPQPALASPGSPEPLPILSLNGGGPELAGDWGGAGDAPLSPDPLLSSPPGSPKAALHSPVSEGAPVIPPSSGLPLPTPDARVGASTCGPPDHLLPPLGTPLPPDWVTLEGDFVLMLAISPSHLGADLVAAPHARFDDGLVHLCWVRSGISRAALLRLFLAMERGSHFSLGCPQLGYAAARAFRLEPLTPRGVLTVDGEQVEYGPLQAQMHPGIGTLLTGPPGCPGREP

[3] = target: T1, Sphingosine kinase 2 (Homo sapiens); settings: at 1 µM
[4] = target: Casein kinase II subunit alpha (Homo sapiens) (UniProt P68400); settings: at 0.1 µM
[5] = target: Casein kinase II subunit alpha (Homo sapiens) (UniProt P68400); settings: at 1 µM
[6] = target: T2, Inhibitor of nuclear factor kappa-B kinase subunit alpha (Homo sapiens) (UniProt O15111); settings: at 0.1 µM
T2 sequence (whole entry): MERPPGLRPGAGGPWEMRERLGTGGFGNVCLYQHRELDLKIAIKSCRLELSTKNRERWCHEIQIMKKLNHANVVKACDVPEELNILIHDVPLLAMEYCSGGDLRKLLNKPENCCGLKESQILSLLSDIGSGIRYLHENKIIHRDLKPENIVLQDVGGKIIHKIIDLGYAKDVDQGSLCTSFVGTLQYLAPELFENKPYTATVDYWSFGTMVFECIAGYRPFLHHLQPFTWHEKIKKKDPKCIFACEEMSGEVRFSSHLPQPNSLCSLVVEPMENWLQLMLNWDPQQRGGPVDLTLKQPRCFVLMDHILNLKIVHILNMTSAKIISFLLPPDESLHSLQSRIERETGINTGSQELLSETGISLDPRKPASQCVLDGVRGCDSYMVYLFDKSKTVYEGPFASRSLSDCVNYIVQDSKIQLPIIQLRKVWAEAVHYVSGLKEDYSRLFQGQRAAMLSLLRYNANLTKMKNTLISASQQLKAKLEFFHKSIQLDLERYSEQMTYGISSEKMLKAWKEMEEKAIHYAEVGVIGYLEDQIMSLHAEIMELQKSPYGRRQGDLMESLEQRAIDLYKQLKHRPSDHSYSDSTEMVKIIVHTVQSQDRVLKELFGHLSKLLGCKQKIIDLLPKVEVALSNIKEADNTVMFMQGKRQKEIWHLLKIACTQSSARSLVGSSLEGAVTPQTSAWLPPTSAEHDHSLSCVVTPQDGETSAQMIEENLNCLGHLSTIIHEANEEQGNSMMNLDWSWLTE

[7] = target: T2, Inhibitor of nuclear factor kappa-B kinase subunit alpha (Homo sapiens); settings: at 1 µM
[8] = target: T3, Inhibitor of nuclear factor kappa-B kinase subunit beta (Homo sapiens) (UniProt O14920); settings: at 0.1 µM
T3 sequence (whole entry): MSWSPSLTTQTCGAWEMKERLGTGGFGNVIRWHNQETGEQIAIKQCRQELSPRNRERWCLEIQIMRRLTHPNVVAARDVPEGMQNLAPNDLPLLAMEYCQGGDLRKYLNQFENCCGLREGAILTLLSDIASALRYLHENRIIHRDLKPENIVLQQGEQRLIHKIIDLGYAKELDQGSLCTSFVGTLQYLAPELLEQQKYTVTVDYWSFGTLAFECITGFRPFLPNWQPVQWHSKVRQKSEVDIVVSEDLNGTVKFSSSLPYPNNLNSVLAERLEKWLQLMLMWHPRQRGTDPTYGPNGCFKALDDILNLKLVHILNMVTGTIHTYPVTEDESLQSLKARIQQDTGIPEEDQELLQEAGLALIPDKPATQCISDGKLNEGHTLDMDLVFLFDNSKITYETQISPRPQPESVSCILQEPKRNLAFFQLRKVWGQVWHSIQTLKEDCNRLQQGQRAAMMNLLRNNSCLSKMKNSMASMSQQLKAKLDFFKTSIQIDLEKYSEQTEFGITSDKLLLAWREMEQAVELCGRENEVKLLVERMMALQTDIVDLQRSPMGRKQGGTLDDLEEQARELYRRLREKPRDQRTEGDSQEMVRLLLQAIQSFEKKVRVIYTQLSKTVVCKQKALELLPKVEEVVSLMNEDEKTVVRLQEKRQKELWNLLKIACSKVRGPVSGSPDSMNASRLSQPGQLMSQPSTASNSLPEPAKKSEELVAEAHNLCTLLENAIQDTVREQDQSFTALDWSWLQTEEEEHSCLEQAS

[9] = target: T3, Inhibitor of nuclear factor kappa-B kinase subunit beta (Homo sapiens); settings: at 1 µM
[10] = target: T4, Inhibitor of nuclear factor kappa-B kinase subunit epsilon (Homo sapiens) (UniProt Q14164); settings: at 0.1 µM
T4 sequence (whole entry): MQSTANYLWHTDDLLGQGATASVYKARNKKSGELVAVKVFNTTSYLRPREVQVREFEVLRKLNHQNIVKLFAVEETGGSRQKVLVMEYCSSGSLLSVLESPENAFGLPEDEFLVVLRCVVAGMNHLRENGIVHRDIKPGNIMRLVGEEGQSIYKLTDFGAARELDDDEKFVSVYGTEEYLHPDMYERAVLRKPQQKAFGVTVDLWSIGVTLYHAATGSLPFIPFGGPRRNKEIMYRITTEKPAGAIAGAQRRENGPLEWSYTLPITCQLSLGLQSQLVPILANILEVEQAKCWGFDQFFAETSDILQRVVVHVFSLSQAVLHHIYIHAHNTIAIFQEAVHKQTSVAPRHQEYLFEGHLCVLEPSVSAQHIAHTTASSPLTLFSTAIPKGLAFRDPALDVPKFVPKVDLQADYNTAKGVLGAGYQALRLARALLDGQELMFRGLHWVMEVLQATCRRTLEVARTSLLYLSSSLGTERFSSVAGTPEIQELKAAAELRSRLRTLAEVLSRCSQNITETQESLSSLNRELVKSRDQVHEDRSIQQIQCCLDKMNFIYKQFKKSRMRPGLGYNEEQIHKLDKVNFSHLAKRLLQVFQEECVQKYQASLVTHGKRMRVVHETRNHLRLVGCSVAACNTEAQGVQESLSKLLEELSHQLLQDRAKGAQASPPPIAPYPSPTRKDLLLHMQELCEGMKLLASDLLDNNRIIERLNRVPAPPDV

[11] = target: T4, Inhibitor of nuclear factor kappa-B kinase subunit epsilon (Homo sapiens); settings: at 1 µM
[12] = target: T5, Serine/threonine-protein kinase Nek1 (Homo sapiens) (UniProt Q96PY6); settings: at 0.1 µM
T5 sequence (whole entry): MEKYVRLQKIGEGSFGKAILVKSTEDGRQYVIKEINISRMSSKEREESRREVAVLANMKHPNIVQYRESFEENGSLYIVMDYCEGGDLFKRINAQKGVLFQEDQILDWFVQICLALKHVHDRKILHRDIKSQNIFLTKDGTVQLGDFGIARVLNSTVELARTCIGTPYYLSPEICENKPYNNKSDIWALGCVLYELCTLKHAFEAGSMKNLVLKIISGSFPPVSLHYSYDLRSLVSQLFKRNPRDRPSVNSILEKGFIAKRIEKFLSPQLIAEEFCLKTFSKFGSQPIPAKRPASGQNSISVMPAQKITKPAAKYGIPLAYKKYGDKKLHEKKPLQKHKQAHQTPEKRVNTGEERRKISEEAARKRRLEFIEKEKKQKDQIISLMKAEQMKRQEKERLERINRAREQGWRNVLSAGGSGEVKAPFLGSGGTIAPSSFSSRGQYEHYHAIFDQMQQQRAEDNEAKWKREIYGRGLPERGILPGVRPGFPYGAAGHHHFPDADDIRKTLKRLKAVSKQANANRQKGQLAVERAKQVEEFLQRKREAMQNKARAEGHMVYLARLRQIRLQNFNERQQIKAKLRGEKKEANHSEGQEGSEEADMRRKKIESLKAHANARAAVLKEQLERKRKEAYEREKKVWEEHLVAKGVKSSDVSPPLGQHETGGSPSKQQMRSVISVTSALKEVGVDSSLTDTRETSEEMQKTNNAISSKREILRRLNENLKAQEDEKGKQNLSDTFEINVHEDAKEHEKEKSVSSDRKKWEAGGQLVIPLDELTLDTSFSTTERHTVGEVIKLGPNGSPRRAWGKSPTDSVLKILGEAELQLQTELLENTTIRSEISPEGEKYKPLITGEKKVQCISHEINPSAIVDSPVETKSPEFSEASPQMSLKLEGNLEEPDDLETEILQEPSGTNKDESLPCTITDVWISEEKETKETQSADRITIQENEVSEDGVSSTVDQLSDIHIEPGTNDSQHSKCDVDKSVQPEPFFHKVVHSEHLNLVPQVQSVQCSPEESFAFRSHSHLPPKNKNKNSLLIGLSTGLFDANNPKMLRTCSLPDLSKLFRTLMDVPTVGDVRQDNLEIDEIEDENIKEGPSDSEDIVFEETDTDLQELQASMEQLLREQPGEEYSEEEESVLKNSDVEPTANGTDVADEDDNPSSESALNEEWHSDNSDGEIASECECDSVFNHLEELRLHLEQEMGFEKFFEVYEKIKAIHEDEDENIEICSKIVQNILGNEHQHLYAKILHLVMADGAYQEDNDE

[13] = target: T5, Serine/threonine-protein kinase Nek1 (Homo sapiens); settings: at 1 µM
[14] = target: T6, Serine/threonine-protein kinase Nek2 (Homo sapiens) (UniProt P51955); settings: at 0.1 µM
T6 sequence (whole entry): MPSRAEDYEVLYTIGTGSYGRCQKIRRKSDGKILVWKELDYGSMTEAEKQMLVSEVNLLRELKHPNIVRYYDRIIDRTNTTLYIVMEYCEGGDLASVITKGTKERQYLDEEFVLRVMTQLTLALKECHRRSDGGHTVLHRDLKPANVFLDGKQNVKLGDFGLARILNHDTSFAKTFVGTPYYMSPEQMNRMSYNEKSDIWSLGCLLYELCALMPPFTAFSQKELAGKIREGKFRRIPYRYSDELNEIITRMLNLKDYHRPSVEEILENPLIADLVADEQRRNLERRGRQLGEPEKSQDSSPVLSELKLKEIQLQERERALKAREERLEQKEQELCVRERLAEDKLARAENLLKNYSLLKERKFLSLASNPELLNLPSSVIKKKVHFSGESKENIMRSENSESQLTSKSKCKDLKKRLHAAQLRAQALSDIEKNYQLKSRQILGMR

[15] = target: T6, Serine/threonine-protein kinase Nek2 (Homo sapiens); settings: at 1 µM
[16] = target: Serine/threonine-protein kinase Nek6 (Homo sapiens) (UniProt Q9HC98); settings: at 0.1 µM
[17] = target: Serine/threonine-protein kinase Nek6 (Homo sapiens) (UniProt Q9HC98); settings: at 1 µM
[18] = target: Serine/threonine-protein kinase Nek7 (Homo sapiens) (UniProt Q8TDX7); settings: at 0.1 µM
[19] = target: Serine/threonine-protein kinase Nek7 (Homo sapiens) (UniProt Q8TDX7); settings: at 1 µM
[20] = target: T7, Serine/threonine-protein kinase Nek9 (Homo sapiens) (UniProt Q8TD19); settings: at 0.1 µM;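 also: reported value is the mean percent inhibition of NEK9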
T7 sequence (whole entry): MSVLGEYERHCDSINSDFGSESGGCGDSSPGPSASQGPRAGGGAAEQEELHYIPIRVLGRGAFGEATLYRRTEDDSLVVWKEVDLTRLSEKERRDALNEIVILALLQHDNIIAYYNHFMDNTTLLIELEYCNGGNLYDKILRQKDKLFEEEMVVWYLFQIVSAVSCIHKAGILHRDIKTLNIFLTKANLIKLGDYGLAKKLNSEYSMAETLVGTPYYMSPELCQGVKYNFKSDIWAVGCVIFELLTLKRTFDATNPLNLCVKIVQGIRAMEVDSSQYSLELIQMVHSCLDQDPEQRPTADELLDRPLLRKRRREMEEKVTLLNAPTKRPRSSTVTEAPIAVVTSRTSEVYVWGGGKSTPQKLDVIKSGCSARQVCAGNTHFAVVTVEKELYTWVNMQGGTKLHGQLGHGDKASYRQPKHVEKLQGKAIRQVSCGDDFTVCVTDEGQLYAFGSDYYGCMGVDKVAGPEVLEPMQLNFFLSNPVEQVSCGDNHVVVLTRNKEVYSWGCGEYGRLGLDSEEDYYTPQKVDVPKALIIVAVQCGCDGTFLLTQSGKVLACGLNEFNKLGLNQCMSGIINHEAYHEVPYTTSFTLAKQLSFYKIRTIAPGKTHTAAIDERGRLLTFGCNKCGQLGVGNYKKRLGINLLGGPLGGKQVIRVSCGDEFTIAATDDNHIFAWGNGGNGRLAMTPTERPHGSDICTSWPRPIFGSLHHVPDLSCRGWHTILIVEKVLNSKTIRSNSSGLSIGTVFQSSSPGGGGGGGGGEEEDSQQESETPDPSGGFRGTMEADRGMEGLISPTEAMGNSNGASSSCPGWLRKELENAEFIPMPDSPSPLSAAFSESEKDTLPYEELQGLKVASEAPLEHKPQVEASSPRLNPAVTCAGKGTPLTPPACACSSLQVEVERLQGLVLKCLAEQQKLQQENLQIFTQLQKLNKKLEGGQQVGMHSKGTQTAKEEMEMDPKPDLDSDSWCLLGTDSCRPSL

Sequence of Casein kinase II subunit alpha (Homo sapiens) (P68400 whole entry, looked up): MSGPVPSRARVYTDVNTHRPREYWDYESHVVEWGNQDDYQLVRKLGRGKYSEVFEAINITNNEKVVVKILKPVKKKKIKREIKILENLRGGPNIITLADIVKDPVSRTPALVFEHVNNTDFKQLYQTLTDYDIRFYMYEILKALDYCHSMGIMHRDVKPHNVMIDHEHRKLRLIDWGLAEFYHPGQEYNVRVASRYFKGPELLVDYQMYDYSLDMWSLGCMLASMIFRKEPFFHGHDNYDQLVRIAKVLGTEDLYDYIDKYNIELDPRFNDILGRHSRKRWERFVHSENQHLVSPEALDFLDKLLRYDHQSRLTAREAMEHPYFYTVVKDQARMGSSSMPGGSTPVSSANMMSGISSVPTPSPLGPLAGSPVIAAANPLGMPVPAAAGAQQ
Sequence of Serine/threonine-protein kinase Nek7 (Homo sapiens) (Q8TDX7 whole entry, looked up): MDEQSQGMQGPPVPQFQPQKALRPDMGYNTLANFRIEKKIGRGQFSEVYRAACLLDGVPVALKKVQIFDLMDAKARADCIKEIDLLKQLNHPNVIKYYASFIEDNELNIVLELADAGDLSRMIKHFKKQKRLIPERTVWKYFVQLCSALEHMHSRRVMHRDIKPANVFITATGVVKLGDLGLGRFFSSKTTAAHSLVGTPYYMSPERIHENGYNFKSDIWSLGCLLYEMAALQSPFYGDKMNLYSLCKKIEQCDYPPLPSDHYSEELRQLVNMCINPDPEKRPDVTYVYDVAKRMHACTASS
Sequence of Sphingosine kinase 1 (Homo sapiens) (Q9NYA1 whole entry): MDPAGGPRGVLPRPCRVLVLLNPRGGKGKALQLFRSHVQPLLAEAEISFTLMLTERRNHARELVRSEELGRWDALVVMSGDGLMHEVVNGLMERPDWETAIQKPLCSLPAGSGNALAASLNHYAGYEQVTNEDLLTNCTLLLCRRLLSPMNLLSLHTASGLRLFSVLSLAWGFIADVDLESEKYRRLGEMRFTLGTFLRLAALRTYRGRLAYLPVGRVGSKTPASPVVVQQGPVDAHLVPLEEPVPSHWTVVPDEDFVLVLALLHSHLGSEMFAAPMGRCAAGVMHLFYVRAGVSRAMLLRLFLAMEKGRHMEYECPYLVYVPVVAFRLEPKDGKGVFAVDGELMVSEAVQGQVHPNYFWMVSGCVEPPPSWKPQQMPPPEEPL
Sequence of Serine/threonine-protein kinase Nek6 (Homo sapiens) (Q9HC98 whole entry): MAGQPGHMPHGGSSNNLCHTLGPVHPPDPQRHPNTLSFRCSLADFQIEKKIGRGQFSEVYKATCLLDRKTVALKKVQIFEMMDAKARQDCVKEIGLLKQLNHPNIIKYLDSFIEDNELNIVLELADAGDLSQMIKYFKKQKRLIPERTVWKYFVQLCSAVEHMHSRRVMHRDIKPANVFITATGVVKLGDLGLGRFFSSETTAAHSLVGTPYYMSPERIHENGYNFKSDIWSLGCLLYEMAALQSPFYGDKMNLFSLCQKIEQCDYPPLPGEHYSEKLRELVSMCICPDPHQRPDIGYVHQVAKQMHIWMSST

Compound	inhibition [1] [%]	inhibition [2] [%]	inhibition [3] [%]	inhibition [4] [%]	inhibition [5] [%]	inhibition [6] [%]	inhibition [7] [%]	inhibition [8] [%]	inhibition [9] [%]	inhibition [10] [%]	inhibition [11] [%]	inhibition [12] [%]	inhibition [13] [%]	inhibition [14] [%]	inhibition [15] [%]	inhibition [16] [%]	inhibition [17] [%]	inhibition [18] [%]	inhibition [19] [%]	inhibition [20] [%]
COc1cc(/C=N/Nc2ncnc3c2cnn3C(C)C)ccc1O	7.48	-1.04	1.89	2.91	11.8	-0.1	-0.51	2.79	-2.39	1.71	1.92	2.42	10.4	2.62	6.4	2.57	1.52	5.39	2.72	-0.27
COC(=O)c1ccc2c(c1)C(=Cc1cc(Br)c(O)c(Br)c1)C(=O)N2	-3.43	-0.52	-0.45	14.7	47	5.93	3	6.94	8.75	7.2	13.9	2.53	2.21	4.16	2.86	0.58	2.21	4.31	8.9	6.38
O=C(Nc1ccc(Oc2ccc3[nH]c(NC(=O)c4ccco4)nc3c2)cc1)Nc1cc(C(F)(F)F)ccc1F	6.73	0.7	-0.32	0.08	-0.44	0.68	5.25	-0.61	-1.89	-0.79	-0.41	0.66	0.27	0.32	0.28	-0.01	-0.32	0.83	0.99	-0.1

From ChEMBL document CHEMBL1961873, “Compounds: GSK PKIS; Assays: Nanosyn kinase panel” (2012)
